Several values for one entry are separate records, joined by “and”; a condition that tells them apart may be missing. Equal values may be shown once. Inconclusive results are not listed. Activity calls are given as the source filed them. Calls follow the shape of the dose curve; as a rule, active = well fitted inhibition curve with a large enough effect; inconclusive = small, poorly fitted or top-dose-only effect, or another doubt; inactive = flat fitted curve, though single readings scatter.
Assay: Confirmation Concentration-Response Assay for lipid storage modulators: for probe SAR round 2
Settings: Drosophila S3 cells, BODIPY lipid droplet fluorescence, 18-24 h; series mostly up to 46.1 µM
Source text: NIH Molecular Libraries Probe Production Centers Network [MLPCN] NIH Chemical Genomics Center [NCGC] MLPCN Grant: 1 R03 MH085686-01 Assay Submitter (PI): Beller, Mathias; Max-Planck-Institut fur Biophysikalische Chemie NCGC Assay Overview: Storing lipids as a reservoir for energy or the anabolism of elementary metabolites is a common feature of probably all cells and is conserved from bacteria to humans. The universal cellular lipid storage organelle is the so-called lipid storage droplet (LD). Although ubiquitous, LDs share a simple structure composed of a hydrophobic core that harbors the storage lipids, which is shielded by a droplet-specific phospholipid monolayer to which proteins are attached. The current model of LD biogenesis involves an incorporation of the lipid core into the membrane leaflets of the endoplasmic reticulum (ER) followed by a subsequent budding-like maturation of a LD, which ultimately pinches off. Once released, LD volume can increase by localized lipogenesis or fusion of existing droplets. Storage lipids are re-mobilized enzymatically by lipase activity. Lipase regulation in the adipocyte is heavily studied and involves multiple components including catecholamine signaling, the LD-associated proteins Perilipin and comparative gene identification-58 (CGI-58) and at least two lipases named hormone sensitive lipase (HSL) and adipocyte triglyceride lipase (ATGL). LD regulation outside of the adipocyte is poorly understood and only few components are known. However, there is an urgent need to learn more about ectopic fat depots as mislocalized storage of lipids, for example in the liver or muscle, is an eminent health problem associated with insulin resistance or the metabolic syndrome. We developed a laser-scanning cytometer assay to enable 1,536-well screening and combined the results of the small molecules screen with an RNAi database based on lipid storage.
We dispensed 4 uL of cells at 1.25 x 10^6 cells/mL into LoBase Aurora COC 1,536-well plates (black walled, clear bottom) with a bottle-valve solenoid-based dispenser (Aurora) to obtain 5,000 cells/well. Triacsin C (Sigma-Aldrich T-4540), an inhibitor of long-chain fatty acyl CoA synthetase that blocks synthesis of triglycerides, was used as a positive control for lipid under-storage. A total of 23 nL of compound solution of different concentrations were transferred to the assay plates using a Kalypsys pin tool equipped with a 1,536-pin array containing 10-nL slotted pins (FP1S10, 0.457-mm diameter, 50.8 mm long; V&P Scientific). One microliter of oleic acid (400 uM) was added, and the plate was lidded with stainless steel rubber gasket lined lids containing pinholes. After 18-24 h incubation at 24 degree Celsius and 95% humidity, 4 uL of the dyes BODIPY 493/503 (Molecular Probes) and the Cell Tracker Red CMTPX dye (Molecular Probes) were added to the wells to stain lipid droplets and enumerate cell number, respectively. Fluorescence was detected by excitation of the fluorophores with a 488-nm laser on an Acumen Explorer (TTP Lab Tech). The total intensity in channel 1 (500-530 nm) reflected lipid droplet accumulation. Cells were detected using channel 3 (575- 640 nm) with 5-um width and 100-um depth filters. The ratio of the total intensity in PMT channel 1 over total intensity of channel 3 was also calculated. Percent activity was computed relative to an internal control (100% inhibited lipid droplet deposition due to the presence of 20 uM Triacsin C), which was added to 32 wells/plate.

Row | SMILES | Potency
1 | CCOC(=O)C1CCN(C(=O)C(C)(C)NC(=O)Nc2ccc(F)c(F)c2)CC1 | 1.99 µM (active)
2 | O=C(NC1CCCc2c1cnn2-c1ccc(F)cc1F)c1ccccn1 (stereo unspecified) | 315 nM (active) and 6.3 nM (active)
3 | O=C(NC1CCCc2c1cnn2-c1ccc(O)cc1)c1ccccn1 (stereo unspecified) | 0.0007 µM (active)
4 | O=C(N[C@H]1CCCc2c1cnn2-c1ccc(F)cc1F)c1ccccn1 | 22.3 µM (active)
5 | COc1ccc(-n2ncc3c2CCCC3NC(=O)c2ccccn2)cc1 (stereo unspecified) | 0.0016 µM (active)
6 | O=C(NC1CCCc2c1cnn2CCO)c1ccccn1 (stereo unspecified) | 1.58 µM (active)
7 | CCOC(=O)C1CCN(C(=O)C(C)(C)NC(=O)Nc2ccc(N(C)C)cc2)CC1 | 5.6 µM (active)
8 | CCOC(=O)C1CCN(C(=O)C(C)(C)NC(=O)Nc2ccc(-c3ccccc3)cc2)CC1 | 1.41 µM (active)
9 | CCOC(=O)C1CCN(C(=O)C(C)(C)NC(=O)Nc2cccc(OC)c2)CC1 | 4.45 µM (active)
10 | CCOC(=O)C1CCN(C(=O)C(C)(C)NC(=O)Nc2ccc3ccccc3c2)CC1 | 4.99 µM (active)
11 | O=C(NC1CCCc2c1cnn2-c1ccc(F)cc1F)c1ccccc1 (stereo unspecified) | 0.025 µM (active)
12 | CCOC(=O)C1CCN(C(=O)C(C)(C)NC(=O)Nc2ccc(CN3CCOCC3)cc2)CC1 | inactive
13 | CC(C)(NC(=O)Nc1ccccc1Cl)C(=O)N1CCC(C(=O)O)CC1 | inactive
14 | CCOC(=O)C1CCN(C(=O)C(C)(C)NC(=O)Nc2ccc(Cl)cc2Cl)CC1 | 0.445 µM (active)
15 | CCN(CC)C(=O)C1CCN(C(=O)C(C)(C)NC(=O)Nc2ccccc2Cl)CC1 | 15.8 µM (active)
16 | CC(C)(C)OC(=O)NCCOCCOCCOCCn1ncc2c1CCCC2NC(=O)c1ccccn1 (stereo unspecified) | 0.158 µM (active)

Row | SMILES | Potency
17 | CCOC(=O)C1CCN(C(=O)C(C)(C)NC(=O)Nc2ccc(OC)c(Cl)c2)CC1 | 7.91 µM (active)
18 | CCNC(=O)C1CCN(C(=O)C(C)(C)NC(=O)Nc2ccccc2Cl)CC1 | 14.1 µM (active)
19 | CCOC(=O)C1CCN(C(=O)C(C)(C)NC(=O)Nc2cccc(-c3csc(C)n3)c2)CC1 | 25 µM (active)
20 | CCOC(=O)C1CCN(C(=O)C(C)(C)NC(=O)Nc2ccc(C(F)(F)F)cc2Cl)CC1 | 0.141 µM (active)
21 | CCOC(=O)C1CCN(C(=O)C(C)(C)NC(=O)Nc2ccc3c(c2)CCC3)CC1 | 12.5 µM (active)
22 | CC(C)(C)OC(=O)NCCOCCOCCOc1cccc(-n2ncc3c2CCCC3NC(=O)c2ccccn2)c1 (stereo unspecified) | 0.0056 µM (active)
23 | O=C(NC1CCCc2c1cnn2-c1cccc(O)c1)c1ccccn1 (stereo unspecified) | 0.005 µM (active)
24 | O=C(NC1CCCc2c1cnn2-c1ccc(F)cc1F)c1cccs1 (stereo unspecified) | 0.0063 µM (active)
25 | COc1cccc(-n2ncc3c2CCCC3NC(=O)c2ccccn2)c1 (stereo unspecified) | 0.0025 µM (active)
26 | CCOC(=O)C1CCN(C(=O)C(C)(C)NC(=O)Nc2cccc(C(=O)OC)c2)CC1 | 7.05 µM (active)
27 | CCOC(=O)C1CCN(C(=O)C(C)(C)NC(=O)Nc2ccc(Oc3ccccc3)cc2)CC1 | 0.353 µM (active)
28 | CCOC(=O)C1CCN(C(=O)C(C)(C)NC(=O)Nc2ccc3sccc3c2)CC1 | 12.5 µM (active)
29 | CC(C)(C)OC(=O)NCCOCCOCCOc1ccc(-n2ncc3c2CCCC3NC(=O)c2ccccn2)cc1 (stereo unspecified) | 0.0018 µM (active)
30 | CCOc1ccc(CCNC(=O)c2cc3sccc3n2Cc2cccc(C)c2)cc1OCC | 0.0022 µM (active)
31 | CCOC(=O)C1CCN(C(=O)C(C)(C)NC(=O)Nc2ccccc2Cl)CC1 | 0.705 µM (active)
